Test results reported in article PMC4336329 (PLoS ONE, 2015).
About 2,200 (0.71%) of roughly 310,000 compounds showed an effect of 50% or more. The effect is printed as a negative number. The entries come from a sample that favours strong results as a whole.

target: human ether-à-go-go-related gene (hERG) potassium channel (human, UniProt Q12809); test: primary screen, population patch clamp on CHO cells stably expressing hERG; higher = less effect of the substance
Sequence (Q12809 whole entry, looked up): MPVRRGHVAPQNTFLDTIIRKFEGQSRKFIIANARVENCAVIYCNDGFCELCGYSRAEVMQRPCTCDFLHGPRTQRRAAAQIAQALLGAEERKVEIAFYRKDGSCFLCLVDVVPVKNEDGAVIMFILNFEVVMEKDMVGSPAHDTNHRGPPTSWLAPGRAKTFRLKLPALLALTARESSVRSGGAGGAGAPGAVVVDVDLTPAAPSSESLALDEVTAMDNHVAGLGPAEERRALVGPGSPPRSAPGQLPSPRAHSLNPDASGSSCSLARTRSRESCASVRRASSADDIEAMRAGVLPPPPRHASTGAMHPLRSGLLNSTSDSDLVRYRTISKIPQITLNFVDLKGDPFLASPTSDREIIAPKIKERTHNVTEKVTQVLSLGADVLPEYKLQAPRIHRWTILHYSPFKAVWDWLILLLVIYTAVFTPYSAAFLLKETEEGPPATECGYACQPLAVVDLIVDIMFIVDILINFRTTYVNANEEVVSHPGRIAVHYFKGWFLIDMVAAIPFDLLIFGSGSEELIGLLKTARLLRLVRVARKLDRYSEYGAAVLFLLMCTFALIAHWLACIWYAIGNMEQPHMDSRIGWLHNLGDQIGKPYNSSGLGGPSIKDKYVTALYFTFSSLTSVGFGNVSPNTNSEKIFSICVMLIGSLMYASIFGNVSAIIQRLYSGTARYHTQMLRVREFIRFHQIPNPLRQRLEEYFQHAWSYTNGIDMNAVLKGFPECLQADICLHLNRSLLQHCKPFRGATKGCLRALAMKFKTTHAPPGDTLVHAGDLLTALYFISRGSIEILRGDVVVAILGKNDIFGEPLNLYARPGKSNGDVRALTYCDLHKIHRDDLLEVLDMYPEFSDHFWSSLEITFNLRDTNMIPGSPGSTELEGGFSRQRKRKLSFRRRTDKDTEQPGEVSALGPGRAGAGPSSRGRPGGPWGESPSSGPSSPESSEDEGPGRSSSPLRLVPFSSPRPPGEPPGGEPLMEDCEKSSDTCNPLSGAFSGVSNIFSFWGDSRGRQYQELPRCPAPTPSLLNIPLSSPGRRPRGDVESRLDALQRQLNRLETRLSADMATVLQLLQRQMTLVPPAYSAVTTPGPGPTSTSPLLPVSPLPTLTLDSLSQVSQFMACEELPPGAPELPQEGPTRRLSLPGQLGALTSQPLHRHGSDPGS

Q: How did the “hERG current change (%, negative = inhibition) at 1uM” value turn out when `C=C1CC2C3CC[C@@]4(OCOC45COCO5)[C@@]3(C)C(O)CC2[C@@]2(C)CCC(=O)C=C12` (stereo partly shown) was run?
A: 13.6%

Q: Which “hERG current change (%, negative = inhibition) at 1uM” value does the source give for `CCc1ccc(-c2nc(CN3CCC(C(=O)NCCc4ccc(OC)c(OC)c4)CC3)c(C)o2)cc1` here?
A: -40%

Q: For `CCN1CCN(S(=O)(=O)c2ccc(Cl)c(C(=O)NC(C)c3ccccc3Cl)c2)CC1` (stereo not shown), which “hERG current change (%, negative = inhibition) at 1uM” value is on record?
A: 5.99%

Q: For `Fc1ccccc1NC(=S)N1CCOCC1`, which “hERG current change (%, negative = inhibition) at 1uM” value is on record?
A: 12.2%

Q: For `O=C(CN1C(=O)c2ccccc2C1=O)Nc1ccccc1C(=O)NC1CCCCCC1`, which “hERG current change (%, negative = inhibition) at 1uM” value is on record?
A: 6.73%

Q: How did the “hERG current change (%, negative = inhibition) at 1uM” value turn out when `O=C(O)C1CSC(c2ccccc2)N1C(=O)c1ccco1` (stereo not shown) was run?
A: 10%

Q: With `COc1ccc(NC(=S)N(CCCN2CCOCC2)C(C)c2cc3cccc(OC)c3o2)cc1` (stereo not shown) as the compound, how does the “hERG current change (%, negative = inhibition) at 1uM” value read?
A: 3.7%

Q: Which “hERG current change (%, negative = inhibition) at 1uM” value does the source give for `CCn1c(=S)sc2c(=O)[nH]c(C)nc21` here?
A: 13.5%

Q: How did the “hERG current change (%, negative = inhibition) at 1uM” value turn out when `Cn1c(SCC(=O)Nc2ccccc2)nnc1-c1ccc(NC(=O)CCc2ccccc2)cc1` was run?
A: 6.68%

Q: With `CCN1/C(=C\C=C\C2=[N+](CC)c3ccccc3C2(C)C)C(C)(C)c2ccccc21.[O-][Cl+3]([O-])([O-])[O-]` as the compound, how does the “hERG current change (%, negative = inhibition) at 1uM” value read?
A: -86.1%

Q: With `Cc1cccn2c(=O)c3cc(C(=O)NCC4CCCO4)c(=N)n(C4CCCCC4)c3nc12` (stereo not shown) as the compound, how does the “hERG current change (%, negative = inhibition) at 1uM” value read?
A: -83.7%

Q: Which “hERG current change (%, negative = inhibition) at 1uM” value does the source give for `CCc1nc2scc(-c3ccccc3)c2c(=O)n1N` here?
A: 2.81%

Q: Which “hERG current change (%, negative = inhibition) at 1uM” value does the source give for `O=C(NCc1ccc(Cl)cc1Cl)C(=O)N1CCCCC1` here?
A: 7%

Q: With `COc1ccc(/C=C/c2cc(C(F)(F)F)on2)cc1` as the compound, how does the “hERG current change (%, negative = inhibition) at 1uM” value read?
A: 17.5%

Q: `O=C(c1ccc2c(=O)n(Cc3ccccc3Cl)c(=S)[nH]c2c1)N1CCOCC1` was tested. Which “hERG current change (%, negative = inhibition) at 1uM” value did it give?
A: 13%

Q: For `Cl.O=C(NCCN1CCOCC1)c1ccc(Cl)c(S(=O)(=O)N2CCCCCC2)c1`, which “hERG current change (%, negative = inhibition) at 1uM” value is on record?
A: -10.3%

Q: For `Cc1ccc(S(=O)(=O)N2CCN(Cc3ccccc3)CC2)cc1`, which “hERG current change (%, negative = inhibition) at 1uM” value is on record?
A: 10%

Q: For `O=C(COc1ccc(Cl)cc1)N1CCN(Cc2ccc([N+](=O)[O-])cc2)CC1.O=C(O)C(=O)O`, which “hERG current change (%, negative = inhibition) at 1uM” value is on record?
A: -76.4%

Q: For `CCC(C)(C)n1nnnc1C(c1ccc2ncccc2c1)N1CCN2CCCC2C1` (stereo not shown), which “hERG current change (%, negative = inhibition) at 1uM” value is on record?
A: 8.16%

Q: With `O=C(CCN1CCCCC1)c1ccc2c(c1)OCO2` as the compound, how does the “hERG current change (%, negative = inhibition) at 1uM” value read?
A: 10.3%

Q: Which “hERG current change (%, negative = inhibition) at 1uM” value does the source give for `COc1ccc(NC(=O)CSc2nnc(Cn3c(=O)sc4ccccc43)n2C)c(OC)c1` here?
A: -2.58%

Q: Which “hERG current change (%, negative = inhibition) at 1uM” value does the source give for `O=C1c2ccccc2C(O)(c2ccccc2)N1C1CC1` (stereo not shown) here?
A: -8.45%

Q: For `O=C(N/C(=C/c1cccc([N+](=O)[O-])c1)C(=O)N1CCOCC1)c1ccc(Br)cc1`, which “hERG current change (%, negative = inhibition) at 1uM” value is on record?
A: -19.6%

Q: Which “hERG current change (%, negative = inhibition) at 1uM” value does the source give for `COc1cc2c3nnc(-c4ccc(F)cc4)c-3cn(Cc3ccc(F)cc3)c2cc1OC` here?
A: -5.13%

Q: How did the “hERG current change (%, negative = inhibition) at 1uM” value turn out when `CN(CC1CCCN(CCc2cccc(C(F)(F)F)c2)C1)C(=O)c1ccco1` (stereo not shown) was run?
A: -38.3%

Q: `Cc1cccc(C)c1N(CC(=O)N1CCCC1)S(C)(=O)=O` was tested. Which “hERG current change (%, negative = inhibition) at 1uM” value did it give?
A: 16.2%

Q: How did the “hERG current change (%, negative = inhibition) at 1uM” value turn out when `Cc1cc(-n2cccn2)ccc1CN1CCN(C2CCCC2)C(CCO)C1` (stereo not shown) was run?
A: -54.2%

Q: `CC(C)c1ccc2c(c1)c(SC(C)(C)C)c(CC(C)(C)C(=O)O)n2Cc1ccc(Cl)cc1` was tested. Which “hERG current change (%, negative = inhibition) at 1uM” value did it give?
A: 5.14%

Q: How did the “hERG current change (%, negative = inhibition) at 1uM” value turn out when `CN(C)C=Nc1nonc1-c1ccc(Cl)cc1` was run?
A: 11.2%

Q: With `COc1ccc(N2C(=O)C3CCCN3C2c2ccc(F)cc2)cc1Cl` (stereo not shown) as the compound, how does the “hERG current change (%, negative = inhibition) at 1uM” value read?
A: 8.28%

Q: With `C/C(=N\NC(=O)CN1CCN(Cc2ccc(C)cc2)CC1)c1ccncc1` as the compound, how does the “hERG current change (%, negative = inhibition) at 1uM” value read?
A: -77.9%

Q: For `Cl.O=C(CN1CCN(c2ccc(F)cc2)CC1)N1CCC(Cc2ccccc2)CC1`, which “hERG current change (%, negative = inhibition) at 1uM” value is on record?
A: -5.57%

Q: With `COc1ccccc1N1CCN(Cc2ccc(SC)cc2)CC1.O=C(O)C(=O)O` as the compound, how does the “hERG current change (%, negative = inhibition) at 1uM” value read?
A: -53.8%

Q: For `Cc1ccc(OCC(O)Cn2c3ccccc3c3ccccc32)cc1` (stereo not shown), which “hERG current change (%, negative = inhibition) at 1uM” value is on record?
A: 16.8%

Q: With `COc1ccc(C(=O)N2CCN(Cc3ccc4c(c3)OCO4)CC2)cc1[N+](=O)[O-]` as the compound, how does the “hERG current change (%, negative = inhibition) at 1uM” value read?
A: -6.08%

Q: How did the “hERG current change (%, negative = inhibition) at 1uM” value turn out when `O=C(c1cccc(S(=O)(=O)N2CCOCC2)c1)N(Cc1ccc(F)cc1)Cc1ccco1` was run?
A: -55.2%

Q: How did the “hERG current change (%, negative = inhibition) at 1uM” value turn out when `COc1ccc(C(=O)c2coc3ccc(O)c(CN4CCOCC4)c23)cc1` was run?
A: 1.63%

Q: With `CN(CCc1ccccn1)Cc1ccc(Cl)cc1` as the compound, how does the “hERG current change (%, negative = inhibition) at 1uM” value read?
A: -24.6%

Q: `COc1ccc(CCNC(=O)c2cc3c(=O)n4ccccc4nc3n(CCCN3CCOCC3)c2=N)cc1OC` was tested. Which “hERG current change (%, negative = inhibition) at 1uM” value did it give?
A: -39.4%

Q: For `Cc1cc(C)n(-c2nc(-c3ccccc3)cs2)n1`, which “hERG current change (%, negative = inhibition) at 1uM” value is on record?
A: 1.91%

Q: With `CC(C)CCN1CCN(Cc2cccn2-c2ccccn2)CC1CCO` (stereo not shown) as the compound, how does the “hERG current change (%, negative = inhibition) at 1uM” value read?
A: -36.6%

Q: With `Cc1cc(C)c(S(=O)(=O)Cc2ccc(Cl)cc2)c(=O)[nH]1` as the compound, how does the “hERG current change (%, negative = inhibition) at 1uM” value read?
A: 9.42%

Q: How did the “hERG current change (%, negative = inhibition) at 1uM” value turn out when `O=C(N/C(=C\c1ccc([N+](=O)[O-])cc1)C(=O)N1CCOCC1)c1ccco1` was run?
A: -57.1%

Q: How did the “hERG current change (%, negative = inhibition) at 1uM” value turn out when `CC(=O)N1CCN(Cc2nc3cc([N+](=O)[O-])ccc3n2C)CC1` was run?
A: 14%

Q: `COc1ccc(NC(=O)CN2CCC(C(N)=O)CC2)cc1` was tested. Which “hERG current change (%, negative = inhibition) at 1uM” value did it give?
A: 2.62%

Q: How did the “hERG current change (%, negative = inhibition) at 1uM” value turn out when `Cc1ccc2nc3c(cc(C(=O)NCCc4ccccc4)c(=N)n3CC3CCCO3)c(=O)n2c1` (stereo not shown) was run?
A: -84%
